Source: PubChem BioAssay (NCATS)
Results filed as inconclusive are left out. Activity calls are given as the source filed them. The call rests on the fitted dose curve; in most records, active means well fitted cell-killing curve with a large enough effect; inconclusive means small, poorly fitted or top-dose-only effect, or effect the other way; inactive means no such curve, though single readings can be large or run the other way.

Legend:
[1] = Quantitative High-Throughput drug screen in 47 multiple myeloma cell lines against the NCATS MIPE library collection: MM1R_ATCC cell viability assay (AID 1918981); further: nearly all actives have a fitted effect of over 35% in size
How it was run: (§1)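 Inhibition of viability over 48 h was scored by ATP content (CellTiter-Glo) in 500-cell wells. Zero and full viability were defined by media-only and DMSO-only wells.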

[2] = Quantitative High-Throughput drug screen in 47 multiple myeloma cell lines against the NCATS MIPE library collection: LP1_DSMZ cell viability assay (AID 1918982); further: nearly all actives have a fitted effect of over 35% in size
How it was run: as §1

[3] = Quantitative High-Throughput drug screen in 47 multiple myeloma cell lines against the NCATS MIPE library collection: OCIMY7_PLB cell viability assay (AID 1918987); further: nearly all actives have a fitted effect of over 65% in size
How it was run: as §1

[4] = Quantitative High-Throughput drug screen in 47 multiple myeloma cell lines against the NCATS MIPE library collection: OCIMY5_PLB cell viability assay (AID 1918988); further: nearly all actives have a fitted effect of over 65% in size
How it was run: as §1

[5] = Quantitative High-Throughput drug screen in 47 multiple myeloma cell lines against the NCATS MIPE library collection: SKMM1_PLB cell viability assay (AID 1919863); settings: SKMM1 myeloma viability, CellTiter-Glo ATP, 48 h; viability: stronger effect = lower value; further: nearly all actives have a fitted effect of over 35% in size
How it was run: as §1

[6] = Quantitative High-Throughput drug screen in 47 multiple myeloma cell lines against the NCATS MIPE library collection: U266_ATCC cell viability assay (AID 1919864); further: nearly all actives have a fitted effect of over 35% in size
How it was run: as §1

[7] = Quantitative High-Throughput drug screen in 47 multiple myeloma cell lines against the NCATS MIPE library collection: VP6_DJ cell viability assay (AID 1919867); further: nearly all actives have a fitted effect of over 40% in size
How it was run: as §1

[8] = Quantitative High-Throughput drug screen in 47 multiple myeloma cell lines against the NCATS MIPE library collection: UTMC2_PLB cell viability assay (AID 1919868); settings: CellTiter-Glo ATP luminescence, 48 h; viability (% of DMSO control): at 45.8 µM (top of the series); further: nearly all actives have a fitted effect of over 55% in size
How it was run: as §1

[9] = Quantitative High-Throughput drug screen in 47 multiple myeloma cell lines against the NCATS MIPE library collection: PE2_PLB cell viability assay (AID 1919869); further: nearly all actives have a fitted effect of over 35% in size
How it was run: as §1

[10] = Quantitative High-Throughput drug screen in 47 multiple myeloma cell lines against the NCATS MIPE library collection: PCM6_Riken cell viability assay (AID 1919870); further: nearly all actives have a fitted effect of over 30% in size
How it was run: as §1

[11] = Quantitative High-Throughput drug screen in 47 multiple myeloma cell lines against the NCATS MIPE library collection: RPMI8226_ATCC cell viability assay (AID 1919871); further: nearly all actives have a fitted effect of over 30% in size
How it was run: as §1

[12] = Quantitative High-Throughput drug screen in 47 multiple myeloma cell lines against the NCATS MIPE library collection: OPM2_DSMZ cell viability assay (AID 1919872); further: nearly all actives have a fitted effect of over 30% in size
How it was run: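 We plated 500 myeloma cells per well, pinned in MIPE 4.0 compounds, and incubated for 48 hours at 37C. ATP was then quantified with CellTiter-Glo, with DMSO and media-only wells defining 100% and 0%.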

[13] = Quantitative High-Throughput drug screen in 47 multiple myeloma cell lines against the NCATS MIPE library collection: KMS11_JCRBsus cell viability assay (AID 1919873); further: nearly all actives have a fitted effect of over 50% in size
How it was run: as §1

[14] = Quantitative High-Throughput drug screen in 47 multiple myeloma cell lines against the NCATS MIPE library collection: KMS28BM_JCRB cell viability assay (AID 1919874); further: nearly all actives have a fitted effect of over 35% in size
How it was run: as §1

[15] = Quantitative High-Throughput drug screen in 47 multiple myeloma cell lines against the NCATS MIPE library collection: L363_DSMZ cell viability assay (AID 1918984); further: nearly all actives have a fitted effect of over 40% in size
How it was run: as §1

[16] = Quantitative High-Throughput drug screen in 47 multiple myeloma cell lines against the NCATS MIPE library collection: OPM1_PLB cell viability assay (AID 1918989); further: nearly all actives have a fitted effect of over 40% in size
How it was run: as §1

[17] = Quantitative High-Throughput drug screen in 47 multiple myeloma cell lines against the NCATS MIPE library collection: XG6_PLB cell viability assay (AID 1919865); further: nearly all actives have a fitted effect of over 40% in size
How it was run: as §1

[18] = Quantitative High-Throughput drug screen in 47 multiple myeloma cell lines against the NCATS MIPE library collection: XG1_PLB cell viability assay (AID 1919866); further: nearly all actives have a fitted effect of over 35% in size
How it was run: as §1

[19] = Quantitative High-Throughput drug screen in 47 multiple myeloma cell lines against the NCATS MIPE library collection: KMS34_JCRB cell viability assay (AID 1918985); further: nearly all actives have a fitted effect of over 40% in size
How it was run: as §1

[20] = Quantitative High-Throughput drug screen in 47 multiple myeloma cell lines against the NCATS MIPE library collection: KMS28PE_JCRB cell viability assay (AID 1918983); further: nearly all actives have a fitted effect of over 35% in size
How it was run: as §1
Potency means the concentration at half of the fitted maximal effect.

C[C@@]12OC(=O)[C@]1([C@@H](O)[C@@H]1C=CCCC1)NC(=O)[C@H]2CCCl
active: Potency [1] 3.7 nM | Potency [2] 16.6 nM | Potency [3] 1 nM | Potency [4] 4.7 nM | Potency [5] 105 nM | Potency [6] 13.2 nM | Potency [7] 1 nM | Potency [8] 23.5 nM | Potency [9] 8.3 nM | Potency [10] 10.5 nM | Potency [11] 29.6 nM | Potency [12] 37.2 nM | Potency [13] 6.6 nM | Potency [14] 9.3 nM

Cc1ccccc1-n1c(Cn2ncc3c(N)ncnc32)nc2cccc(C)c2c1=O
active: Potency [1] 16600 nM | Potency [15] 74.3 nM | Potency [3] 3320 nM | Potency [16] 148 nM | Potency [5] 5260 nM | Potency [17] 41.8 nM | Potency [18] 296 nM | Potency [7] 166 nM | Potency [8] 74.3 nM | Potency [11] 8330 nM | Potency [12] 8330 nM | Potency [13] 1050 nM
inactive: Potency [6]

CC(N[C@H]1C[C@H]1c1ccccc1)c1ccc2c(c1)OCCO2 (stereo not given in full)
inactive: Potency [1] | Potency [2] | Potency [16] | Potency [17] | Potency [18] | Potency [11] | Potency [12] | Potency [13] | Potency [14]
active: Potency [6] 14800 nM

Oc1ccc2c3c1O[C@H]1c4[nH]c5c(c4C[C@@]4(O)[C@@H](C2)N(CC2CC2)CC[C@]314)C[C@@]1(O)[C@H]2Cc3ccc(O)c4c3[C@@]1(CCN2CC1CC1)[C@H]5O4
inactive: Potency [1] | Potency [2] | Potency [19] | Potency [17] | Potency [18] | Potency [9] | Potency [10] | Potency [11] | Potency [12] | Potency [13] | Potency [14]

CC(C)N[C@@H]1CCn2c(=O)[nH]c3cccc(c32)[C@@H]1O
active: Potency [1] 6620 nM | Potency [20] 20900 nM | Potency [19] 10500 nM | Potency [4] 118 nM | Potency [16] 11800 nM | Potency [6] 1660 nM | Potency [17] 2350 nM | Potency [18] 3320 nM | Potency [8] 10500 nM

C=CCON=C(C[C@H]1O[C@@H]2O[C@]3(C)CC[C@@H]4[C@H](C)CC[C@@H]([C@H]1C)[C@@]24OO3)[C@H]1O[C@@H]2O[C@]3(C)CC[C@H]4[C@H](C)CC[C@@H]([C@@H]1C)[C@@]24OO3
active: Potency [1] 296 nM | Potency [20] 264 nM | Potency [3] 105 nM | Potency [4] 187 nM | Potency [16] 526 nM | Potency [5] 264 nM | Potency [6] 332 nM | Potency [17] 264 nM | Potency [18] 418 nM | Potency [7] 166 nM | Potency [8] 372 nM | Potency [9] 469 nM | Potency [11] 235 nM | Potency [13] 187 nM | Potency [14] 332 nM

Cc1nc(-c2ccc(-c3ccc(C(=O)N4CCc5cc6c(cc54)C4(CCN(C)CC4)CO6)cc3)c(C)c2)no1
inactive: Potency [1] | Potency [2] | viability [5] 124% | Potency [18] | Potency [12] | Potency [13] | Potency [14]

CN[C@@H]1Cc2cccc3[nH]c(=O)n(c23)C1
inactive: Potency [1] | Potency [20] | viability [5] 93.2% | Potency [6] | Potency [18] | Potency [8] | Potency [9] | Potency [10] | Potency [11] | Potency [12] | Potency [13] | Potency [14]

Cc1ccccc1-n1c(Cn2cnc3c(N)ncnc32)nc2cccc(C)c2c1=O
active: Potency [1] 187 nM | Potency [20] 296 nM | Potency [3] 1320 nM | Potency [4] 1660 nM | Potency [16] 332 nM | Potency [5] 526 nM | Potency [17] 469 nM | Potency [18] 209 nM | Potency [7] 187 nM | Potency [8] 66.2 nM | Potency [12] 1050 nM | Potency [14] 372 nM

O=C(Oc1ccc([N+](=O)[O-])cc1)N1CCC(C(O)(c2ccc3c(c2)OCO3)c2ccc3c(c2)OCO3)CC1
inactive: Potency [1] | Potency [2] | Potency [19] | viability [5] 123% | Potency [7] | Potency [12] | Potency [13] | Potency [14]
active: Potency [17] 16600 nM

CC(C)(O)C(=O)Nc1ccc([N+](=O)[O-])c(C(F)(F)F)c1
inactive: Potency [1] | Potency [20] | Potency [11] | Potency [12]
active: Potency [3] 7430 nM | Potency [16] 20900 nM | Potency [6] 18700 nM | Potency [17] 3320 nM | Potency [18] 8330 nM | Potency [7] 8330 nM | Potency [9] 9350 nM

CN(C)[C@@H]1C(=O)C(C(N)=O)=C(O)[C@@]2(O)C(=O)C3=C(O)c4c(O)cccc4[C@@](C)(O)[C@H]3[C@H](O)[C@@H]12
active: Potency [5] 14800 nM | Potency [6] 18700 nM | Potency [17] 5900 nM | Potency [18] 16600 nM | Potency [7] 23500 nM | Potency [12] 20900 nM
inactive: Potency [1] | Potency [2] | Potency [10] | Potency [13] | Potency [14]

C[C@@H]1[C@H](O)[C@@H](C)C=CC=CCCC=CC=CC=CC=C[C@H](O[C@H]2O[C@@H](C)[C@H](O)[C@@H](N)[C@@H]2O)CC2O[C@](O)(C[C@@H](O)[C@H](O)CC[C@@H](O)C[C@@H](O)C[C@@H](O)CC(=O)O[C@H]1C)C[C@H](O)[C@H]2C(=O)O
inactive: Potency [1] | Potency [2] | Potency [19] | viability [5] 120% | Potency [6] | Potency [18] | Potency [7] | Potency [9] | Potency [12] | Potency [13] | Potency [14]

CC(C)[C@]12O[C@@H]1[C@@H]1O[C@]13[C@]1(O[C@H]1C[C@@H]1C4=C(CC[C@@]13C)C(=O)OC4)[C@H]2O
inactive: Potency [1] | Potency [2] | Potency [3] | viability [5] -10.1% | Potency [6] | Potency [17] | Potency [18] | Potency [7] | Potency [8] | Potency [9] | Potency [10] | Potency [11] | Potency [12] | Potency [13] | Potency [14]
